PubChem BioAssay (NCI)
The panel holds about 83,000 compounds, 20% with a hit somewhere; the sample as a whole holds those more often.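 Step 1: grow cells in 96-well plates. Step 2: add test compound at a single concentration. Step 3: incubate 48 h. Step 4: record percent growth.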 Activity calls are given as the source filed them. How the source made its calls: active means growth percent below 10; inactive means the rest.

Columns and labels:
Test in all cases: NCI-60 one-dose screen, 48 h (100 = growth as untreated, 0 = no growth, -100 = all killed)
HCT-15 colon = conditions: 10 µM
HT29 colon = conditions: 10 µM
SNB-75 CNS = conditions: 10 µM
SNB-19 CNS = conditions: 10 µM
U251 CNS = conditions: 10 µM
PC-3 prostate = conditions: 10 µM
SK-MEL-5 melanoma = conditions: 10 µM
UACC-62 melanoma = conditions: 10 µM unless noted
LOX IMVI melanoma = conditions: 10 µM
SK-MEL-28 melanoma = conditions: 10 µM

Measured: growth

CCCCCCCC[N+]12CN3CN(CN(C3)C1)C2
inactive: HCT-15 colon 96.7% | HT29 colon 112% | SNB-75 CNS 89.4% | SNB-19 CNS 90.1% | U251 CNS 101% | PC-3 prostate 96.7% | SK-MEL-5 melanoma 98% | UACC-62 melanoma 91.7% | LOX IMVI melanoma 97.5% | SK-MEL-28 melanoma 98.8%

CC/C(=C/c1ccc(OC)cc1)[N+](=O)[O-]
active: HCT-15 colon -35.4% | HT29 colon 3.04% | UACC-62 melanoma -60.8% | LOX IMVI melanoma -92.5% | SK-MEL-28 melanoma -52.4%
inactive: SNB-75 CNS 53.9% | SNB-19 CNS 30.1% | U251 CNS 22.5% | PC-3 prostate 59.2% | SK-MEL-5 melanoma 36.2%

[Cl][Hg][c]1ccc(Cl)s1
active: HCT-15 colon -59.5% | LOX IMVI melanoma -70.9% | SK-MEL-28 melanoma -85.4%
inactive: HT29 colon 25.2% | SNB-75 CNS 58.1% | SNB-19 CNS 75.5% | U251 CNS 14.9% | PC-3 prostate 64.1% | SK-MEL-5 melanoma 46% | UACC-62 melanoma 51.3%

CC(=O)[O][Hg][c]1c(C)c(C)cc(C)c1C
active: HCT-15 colon -39.6% | HT29 colon -62.1% | SNB-75 CNS -81.2% | U251 CNS -97.3% | PC-3 prostate -77.3% | SK-MEL-5 melanoma -57.5% | LOX IMVI melanoma -95.3% | SK-MEL-28 melanoma -37.9%
inactive: SNB-19 CNS 39.8%

COS(=O)(=O)c1ccccc1
inactive: HCT-15 colon 108% | HT29 colon 110% | SNB-75 CNS 95.2% | SNB-19 CNS 110% | U251 CNS 96.4% | PC-3 prostate 102% | SK-MEL-5 melanoma 108% | LOX IMVI melanoma 102% | SK-MEL-28 melanoma 113%

O=C(CBr)Nc1ccc(Cl)cc1
active: HT29 colon 4.44% | LOX IMVI melanoma -57.4%
inactive: HCT-15 colon 17.6% | SNB-75 CNS 102% | SNB-19 CNS 88.8% | U251 CNS 86.8% | PC-3 prostate 93.3% | SK-MEL-5 melanoma 78.3% | SK-MEL-28 melanoma 102%
